Test results: ChEMBL document CHEMBL1961873, “Compounds: GSK PKIS; Assays: Nanosyn kinase panel” (2012)

target: Mitogen-activated protein kinase 1 (Homo sapiens) (UniProt P28482); conditions: at 0.1 µM
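Further: reported figure is an averaged percent inhibition of the kinase.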

Mitogen-activated protein kinase 1 (Homo sapiens), sequence (P28482 whole entry): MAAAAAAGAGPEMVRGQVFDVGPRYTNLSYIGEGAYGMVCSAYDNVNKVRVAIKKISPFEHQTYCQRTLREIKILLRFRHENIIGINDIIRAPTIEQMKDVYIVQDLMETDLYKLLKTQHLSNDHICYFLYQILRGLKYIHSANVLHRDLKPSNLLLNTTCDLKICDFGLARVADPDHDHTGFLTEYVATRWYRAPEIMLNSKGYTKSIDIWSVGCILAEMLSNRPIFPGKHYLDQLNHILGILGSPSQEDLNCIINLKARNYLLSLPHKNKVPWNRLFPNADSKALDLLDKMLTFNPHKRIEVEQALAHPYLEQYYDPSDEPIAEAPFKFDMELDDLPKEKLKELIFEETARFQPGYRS

How did the inhibition turn out when CS(=O)(=O)CCNCc1cc(-c2cc3c(Nc4ccc(OCc5cccc(F)c5)c(Cl)c4)ncnc3s2)cs1 was run?
The inhibition was 5.61%.

How did the inhibition turn out when CCC(=O)Nc1ccc(C)c(-c2ccc(C(=O)NCC3CC3)cc2)c1 was run?
Its inhibition is 4.32%.

Which inhibition does the source give for COc1cc(Nc2ncc3c(C)nc(-c4cccc(C(F)(F)F)c4)n3n2)cc(OC)c1OC here?
The inhibition was 5.55%.

Which inhibition does the source give for Fc1ccc(-c2nc3n(c2-c2ccncc2)CCS3)cc1 here?
Its inhibition is 3.06%.

For NC(=O)c1cc(-c2ccncc2)cc(-c2ccccc2)c1N, which inhibition is on record?
The inhibition was 4%.

Which inhibition does the source give for CCc1nccc2c1nc(-c1nonc1N)n2CC here?
The inhibition was -1.66%.

For CN(C)c1ccc2c(c1)/C(=C/Nc1ccc(S(N)(=O)=O)cc1)C(=O)N2, which inhibition is on record?
Its inhibition is 1.12%.

CS(=O)(=O)CCNCc1ccc(-c2ccc3ncnc(Nc4ccc(OCc5ccccc5)c(Br)c4)c3c2)o1 was tested. Which inhibition did it give?
The inhibition was 5.3%.

For Cc1nnc(-c2ccc(C)c(-c3ccc(C(=O)NCc4ccc(Cl)cc4)cc3)c2)o1, which inhibition is on record?
The inhibition was 8.3%.

With Cc1ccc(C(=O)NC2CCC2)cc1-c1ccc(C(=O)NCC2CC2)cc1 as the compound, how does the inhibition read?
Its inhibition is 0.32%.

How did the inhibition turn out when Clc1ccc(CNc2nccc(-c3cnn4ncccc34)n2)cc1 was run?
Its inhibition is 4.19%.

c1ccc(-c2n[nH]cc2-c2ccnc(-c3ccc(OCCN4CCOCC4)cc3)c2)nc1 was tested. Which inhibition did it give?
The inhibition was -2.8%.

With CCS(=O)(=O)c1ccc(OC)c(Nc2ncc(-c3cccc(-c4ccccc4F)c3)o2)c1 as the compound, how does the inhibition read?
The inhibition was -1.77%.

COc1cc2ncn(-c3cc(OCc4cccs4)c(C(N)=O)s3)c2cc1OC was tested. Which inhibition did it give?
Its inhibition is 5.16%.

Which inhibition does the source give for O=C1Nc2ccccc2/C1=C/Nc1ccc(-n2cncn2)cc1 here?
The inhibition was 6.04%.

How did the inhibition turn out when C/C(Nc1ccc(S(N)(=O)=O)cc1)=C1/C(=O)Nc2ccccc21 was run?
The inhibition was 3.1%.

With CCc1cccc(CC)c1/C=C/c1cncc(C(=O)NC)c1 as the compound, how does the inhibition read?
The inhibition was 1.29%.

Which inhibition does the source give for NC(=O)c1cc(-c2ccc(F)cc2)cc(-c2ccncc2)c1N here?
The inhibition was 4.92%.

Which inhibition does the source give for O=C(NCC1CC1)c1ccc(-c2cccc(C(=O)NC3CC3)c2)cc1 here?
Its inhibition is 1.42%.

For COc1ccc2ncn(-c3cc(O[C@H](C)c4ccccc4Cl)c(C(N)=O)s3)c2c1, which inhibition is on record?
Its inhibition is 5.14%.

Which inhibition does the source give for O=C1Nc2ccc(I)cc2C1=Cc1cc(Br)c(O)c(Br)c1 here?
The inhibition was 2.02%.

How did the inhibition turn out when Fc1ccc(-c2ncn(CCCN3CCOCC3)c2-c2ccncc2)cc1 was run?
The inhibition was 0.12%.

How did the inhibition turn out when COc1ccc2cc(-c3c(-c4ccncc4)nc(-c4ccc([S+](C)[O-])cc4C)n3C)ccc2c1 (centres undefined) was run?
The inhibition was -0.46%.

Which inhibition does the source give for COC(=O)Nc1nc2ccc(Sc3ccc(NC(=O)Nc4cc(C(F)(F)F)ccc4F)cc3)cc2[nH]1 here?
The inhibition was -0.51%.

Which inhibition does the source give for CN(C)CCCNc1nccc(-c2c(-c3ccc(F)cc3)nn3cc(C(F)(F)F)ccc23)n1 here?
Its inhibition is 1.62%.

CCS(=O)(=O)c1ccc(OC)c(Nc2ncc(-c3ccccc3Cl)o2)c1 was tested. Which inhibition did it give?
Its inhibition is 0.66%.

How did the inhibition turn out when Fc1ccc(-c2c(-c3ccncc3)nc3n2CCS3)cc1 was run?
Its inhibition is 2.87%.

How did the inhibition turn out when CCN(CC)Cc1ccc(Nc2nccc(-c3cnn4ncccc34)n2)cc1 was run?
Its inhibition is 6.89%.

With COc1cc2ncn(-c3cc(OCCc4ccccc4)c(C(N)=O)s3)c2cc1OC as the compound, how does the inhibition read?
Its inhibition is 1.47%.

With Cc1ccc(NC(=O)c2ccoc2)cc1-c1ccc(C(=O)NCC2CC2)cc1 as the compound, how does the inhibition read?
The inhibition was 3.2%.

NS(=O)(=O)c1ccc(N/N=C2\C(=O)Nc3ccc(C(=O)NCCCn4ccnc4)cc32)cc1 was tested. Which inhibition did it give?
The inhibition was 9.89%.

How did the inhibition turn out when NCc1ccc(-n2c(-c3nonc3N)nc3cnccc32)cc1 was run?
Its inhibition is 6.45%.

Which inhibition does the source give for COc1cccc(-n2cnc3c(N/N=C/c4ccncc4)ncnc32)c1 here?
Its inhibition is -1.43%.

Which inhibition does the source give for C[C@@H](Oc1cc(-n2cnc3ccc(OC4CCN(C)CC4)cc32)sc1C(N)=O)c1ccccc1Cl here?
The inhibition was 5.74%.
